Hits are enriched below; roughly 2.9% of the tested compounds scored in any of these assays.
SMARCA2 act: SMARCA2 (BRM) function activators, primary screen, cell-based, luminescence, high throughput; MG213 cells, MMTV-luciferase reporter, dexamethasone, overnight; AID 652017, 2013; hit rate 1% among 370,000; activation, % at 9.1 µM; in the data active = activation above about 7.8%;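 also: 0% = vehicle wells and 100% = reference activator wells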
FAS-TE inh: FAS thioesterase domain inhibitors, primary screen, biochemical, fluorescence intensity, uHTS; hit rate 0.67% among 360,000; recombinant FAS-TE, OMFH fluorogenic substrate, fluorescence endpoint; inhibition, % at 15 µM; Fatty acid synthase (Homo sapiens), P49327; AID 602261, 2012;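 active = compounds whose normalised, plate-corrected inhibition of enzyme fluorescence in the single-dose primary screen is 50% or more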;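 also: 0% = DMSO with enzyme and 100% = substrate without enzyme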
KLK7 zymogen act: proKLK7 zymogen activators, primary screen, biochemical, fluorescence intensity | hit rate 0.9% among 370,000 | activation, % at 7 µM | purified proKLK7, EDANS-DABCYL substrate fluorescence; 100% is mature enzyme control, 0% vehicle | Kallikrein-7 (Homo sapiens), P49862;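 active = activation above the mean of all tested compounds plus 3 SD, computed per campaign excluding outliers beyond control limits, cut at about 13% in these data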
Target sequence (P49862 whole entry, looked up): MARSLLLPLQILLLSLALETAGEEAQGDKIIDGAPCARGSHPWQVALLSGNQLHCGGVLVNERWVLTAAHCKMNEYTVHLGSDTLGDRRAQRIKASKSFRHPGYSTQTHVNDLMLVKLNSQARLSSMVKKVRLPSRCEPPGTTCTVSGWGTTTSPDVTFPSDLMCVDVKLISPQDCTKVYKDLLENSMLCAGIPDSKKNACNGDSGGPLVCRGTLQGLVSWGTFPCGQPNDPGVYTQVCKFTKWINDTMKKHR
FXN GAA850 act: FXN promoter activators, primary screen, cell-based, luciferase luminescence, HEK293 lucGAA850; activation, % at 6 µM; AID 540364, 2011; HEK293 lucGAA850 FXN promoter luciferase reporter, 24 h; percent of 10 µM SAHA response; hit rate 0.56% among 360,000;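 active = activation above the average of all compounds screened plus 3 SD, cutoff fixed separately per campaign, cut at about 7.5% in these data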;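 also: 0% = DMSO wells and 100% = 10 µM SAHA wells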
GAA30 counter: GAA30 FXN promoter activators, confirmation, counter-screen for GAA850 frataxin promoter activator project, cell-based, luminescence, HEK293, lucGAA30, triplicate; shares compounds with FXN GAA850 act; HEK293 lucGAA30 FXN promoter luciferase, 24 h; DMSO = 0%, 5 µM ipriflavone = 100%; activation, % at 6 µM; hit rate 66% among 1,900;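 active = mean activation above the mean of solvent-only control wells plus 3 SD, cut at about 22% in these data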;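 also: counterscreen of GAA850 promoter hits where activity marks nonselective or luminescence artifacts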
FXN GAA850 conf: FXN GAA850 promoter activators in reporter cells, confirmation, cell-based, luminescence, HEK293 lucGAA850, triplicate; hit rate 86% among 1,900; shares compounds with FXN GAA850 act; HEK293 lucGAA850 FXN promoter luciferase reporter, 24 h; 100% = activation by SAHA; activation, % at 6 µM;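 active = mean activation above a set limit taken from the primary screen, cut at about 8% in these data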;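 also: 0% = DMSO wells and 100% = 10 µM SAHA wells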
* hit, by the source's call; x = no result shown.

SMILES | SMARCA2 act | FAS-TE inh | KLK7 zymogen act | FXN GAA850 act | GAA30 counter | FXN GAA850 conf
O=C(CCCCCn1c(=O)[nH]c2ccsc2c1=O)NCc1ccc(F)cc1 | -4 | -3 | 0 | 1 | x | x
CC(C)Oc1ccc(/C=C(\C#N)C(=O)NC2CC2)cc1 | 2 | -2 | 0 | 2 | x | x
CCNc1nc(NC(C)C)nc(-c2ccncc2)n1 | x | 0 | x | x | x | x
Cc1cc(=O)[nH]c2nnc(SCC(=O)N3CC(C)OC(C)C3)n12 (stereo unspecified) | -2 | -7 | 0 | 0 | x | x
Oc1cc(NCc2cccnc2)ccc1-c1nc2ccccc2o1 | 3 | -1 | -84 | 11* | 81* | 44*
C/C(=N/NC(=O)c1ccc(Br)o1)C(C)C | 2 | -7 | 0 | 9.1* | 16 | 7
COc1ccc(S(=O)(=O)Nc2ccccc2OC)cc1C | 0 | 3 | 0 | 8.9* | 10 | 7
CC(C)(C)C(=O)Oc1ccc2cc(-c3ccc4ccccc4n3)c(=O)oc2c1 | 2 | 10 | 7 | 2 | x | x
Cc1cc2nc(SCC(=O)Nc3ccccc3C(=O)O)[nH]c2cc1C | 5 | -6 | 0 | 9.6* | 62* | 18*
COc1ccc(C2=Nn3c(nnc3-c3cccnc3)SC2)cc1OC | 0 | -4 | 0 | 15* | 31* | 20*
CCOc1ccc(Cl)cc1-c1cc(C(=O)Nc2ccc(OC)cc2OC)[nH]n1 | 3 | 26 | 0 | 3 | x | x
COc1ccc(CNC(=O)C2CCN(C(=O)N3CCOc4ccc(C)cc43)CC2)cc1 | -1 | -3 | 0 | -1 | x | x
C[C@H](CO)N1C[C@H](C)[C@H](CN(C)C(=O)N[C@H](C)c2ccccc2)OCc2ccccc2-c2c(n(C)c3ccccc23)C1=O | 2 | 2 | 0 | 14* | -6 | 4
CC1Cc2cc(S(=O)(=O)N3CCN(C)CC3)ccc2N1C(=O)C1CC1 (stereo unspecified) | 3 | -6 | 0 | 0 | x | x
CCOC1OC2C(CO)OC(n3cnc4c(N)ncnc43)C2O1 (stereo unspecified) | -4 | -4 | 0 | 11* | 28* | 9.2*
CC(Cc1ccccc1)Nc1ncnc2c1ncn2C1OC(CO)C(O)C1O (stereo unspecified) | 3 | 1 | 0 | 8.7* | 55* | 25*
Cc1ccccc1CS(=O)(=O)CCC(=O)O | 2 | -9 | 0 | 1 | x | x
CCCN1C(=O)S/C(=C/c2ccc(N3CCOCC3)o2)C1=O | 1 | -83 | 1 | 6 | x | x
CCN1C(=O)[C@H]2[C@@H](c3ccccc3)N3C(=O)N(c4cccc(F)c4)C(=O)[C@@]3(CC(C)C)[C@H]2C1=O | x | -4 | x | 8.8* | 25* | 7
CCc1c(C)sc(NC(=O)c2cccs2)c1C#N | 4 | -6 | 1 | 5 | x | x
CCOc1ccc(C(=O)NC(=S)Nc2cccc(NC(=O)c3ccco3)c2)cc1[N+](=O)[O-] | -5 | 28 | 0 | -1 | x | x
CCOc1ccc(NC(=O)Cc2ccccc2)cc1 | 5 | -2 | 0 | 8.4* | 82* | 31*
CC1CCN(C(=O)C2CCCN(C(=O)c3ccc4c(c3)NC(=O)CS4)C2)CC1 (stereo unspecified) | 5 | x | 1 | x | x | x
Cc1sc(NC(=O)c2ccccc2)c(C#N)c1-c1ccccc1 | 3 | 15 | 0 | 11* | 111* | 38*
O=C(NNC(=S)Nc1ccccc1)c1cccs1 | 4 | -12 | 4 | 8.3* | 74* | 29*
CC[C@]12c3[nH]c4ccccc4c3CCN1C(=O)C(CC(=O)NCC13CC4CC(CC(C4)C1)C3)C[C@@H]2C(=O)N1CCN(C(=O)C2CC2)CC1 (stereo partly specified) | 1 | 8 | 0 | 9.0* | -10 | 3
Cc1c(NC(=O)c2cc3c(=O)n4ccccc4nc3s2)c(=O)n(-c2ccccc2)n1C | 3 | 0 | 0 | 1 | x | x
CCCCC(=O)NC(=S)Nc1cccc(Cl)c1N1CCCCC1 | -3 | 22 | 0 | 10* | 13 | 9.6*
